The values below come from the supplement of paper PMC7866885, “A novel bicyclic 2,4-diaminopyrimidine inhibitor of Streptococcus suis dihydrofolate reductase” (PeerJ, 2021).

± gives the standard deviation.

This assay deals with Streptococcus suis P1/7. Briefly: percent growth relative to DMSO control; higher = less growth inhibition. Conditions: 10 µM; incubation time 18 h. As for the experimental part: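 CLSI broth microdilution: 5x10^4 CFU of Streptococcus suis (strain P1/7 or HE06) incubated with 10 µM Pathogen Box compound in cation-adjusted Mueller Hinton broth, 37 °C, 5% CO2, 18 h. Growth read as OD600 and expressed as percent of the DMSO-treated control (100%); mean ± SD of three independent experiments.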
Compound `O=C1COCc2ccc(Br)cc2N1Cc1ccc(C(F)(F)F)cc1` registered a percent growth of 75.4 ± 7.3%.
The result for `CC(C)C(Oc1cccc2ccccc12)C(=O)O` (stereo not given) reads 64 ± 22%; that for `CCCn1c(NC(=O)c2ccc3ccccc3n2)nc2ccccc21`, 0.618 ± 1.5%; that for `Cc1cccnc1NC(=O)c1cccc(OCc2c(C)noc2C)c1`, 96.3 ± 39%.
The result for `Nc1nccc2ccc(Oc3ccncc3)cc12` reads 84.2 ± 8.7%; that for `CC(=O)N(CCN(C(=O)c1ccc(F)cc1)c1ccccc1)c1ccccc1`, 69 ± 13%.
In turn, `COc1ccccc1OCCCCn1c(C2CC2)nc2ccccc21` registered a percent growth of 102 ± 21%.
The result for `Cc1ccc2[nH]c3c(NCCN(C)C)ncnc3c2c1` reads 172 ± 110%.
Compound `CCOc1ccc(OCC(=O)Nc2cc(C)cc(C)c2)cc1` yielded a percent growth of 94.3 ± 16%.
The result for `COC(=O)c1ccc(F)cc1NS(=O)(=O)c1cccc(-c2cnn(Cc3ccccc3)c2)c1` reads 127 ± 52%.
`O=C(CCC1CCCCC1)Nc1cccc(-c2nnc(-c3ccco3)o2)c1`: the percent growth came out at 111 ± 46%.
In turn, `COc1ccc(Cl)cc1NC(=O)CN(C)C(=O)c1cnn(-c2ccccc2)n1` displayed a percent growth of 80.3 ± 29%.
The result for `CN(C(=O)c1cc2c(-c3cncnc3)cccc2[nH]1)c1ccccc1` reads 72.2 ± 27%; that for `O=C(Nc1nnc(S)s1)c1cc(Br)ccc1Cl`, 79.5 ± 9.2%.
As for `CCOC(=O)c1noc(N)c1-c1ccccc1`, the percent growth amounted to 113 ± 32%.
Turning to `Cc1cc(Nc2ccc(C(F)(F)F)cc2)n2ccnc2n1`, the percent growth was found to be 97.6 ± 41%.
On to `c1ccc(Oc2ccc(-c3cc(N4CCNCC4)[nH]n3)cc2)cc1`, for which the percent growth worked out at 67.6 ± 28%.
Compound `Cc1nc(-c2cccc(NCc3ccccc3)c2)[nH]c1C` had a percent growth of 12 ± 5.5%.
The result for `CNc1snc(C)c1C(=O)NCCOc1ccc(OC)cc1` reads 115 ± 71%; that for `O=C(Nc1cnc2ccccc2c1)c1cccc(-n2cnnn2)c1`, 106 ± 28%; that for `CC(C(=O)Nc1ccc2oc(-c3ccncc3)nc2c1)c1ccccc1` (stereo not given), 95.8 ± 45%.
As for `Cc1ccc(C(=O)Nc2ccc(S(=O)(=O)O)c3cc(S(=O)(=O)O)cc(S(=O)(=O)O)c23)cc1NC(=O)c1cccc(NC(=O)Nc2cccc(C(=O)Nc3cc(C(=O)Nc4ccc(S(=O)(=O)O)c5cc(S(=O)(=O)O)cc(S(=O)(=O)O)c45)ccc3C)c2)c1`, the percent growth was 85.9 ± 15%.
In the case of `CO[C@@H](C(=O)N1Cc2[nH]nc(NC(=O)c3ccc(N4CCN(C)CC4)cc3)c2C1)c1ccccc1`, the percent growth is 86.3 ± 15%.
In the case of `CC[P](CC)(CC)=[Au][S][C@H]1O[C@@H](COC(C)=O)[C@H](OC(C)=O)[C@@H](OC(C)=O)[C@@H]1OC(C)=O` it was 1.51 ± 1.8%; in that of `COc1ccc(-c2nn(C(C)C)c3ncnc(N)c23)cc1OC`, 121 ± 74%.
The result for `Cn1ccnc1CNCCS(=O)(=O)c1cccc(Nc2ccc(-c3cccc(F)c3)cn2)c1` reads 35 ± 38%; that for `O=C(NC1CC1)c1ccc(N2CCOc3ccc(Cl)cc32)s1`, 85.5 ± 14%.
In the case of `Cc1cc(C)cc(COc2ccc3c(C)c(CCC(=O)O)c(=O)oc3c2C)c1` it was 35.3 ± 14%.
As to `COc1ccc(-c2cnc3ccc(N4CCCC4)nn23)cc1OC`, the percent growth was determined as 77.7 ± 7.5%.
In the case of `COc1ccc(Nc2ccccc2NC(=O)c2ccc(O)nc2)cc1` it was 99.1 ± 41%.
The result for `c1ccc(Oc2ccc(-c3cncc(-c4ccc5[nH]ccc5c4)n3)cc2)cc1` reads 83.7 ± 20%.
`CC(C)(C)n1nc(Cc2cccc3ccccc23)c2c(N)ncnc21` came in with a percent growth of 87.7 ± 16%.
The result for `O=C(c1cc2ccccc2o1)N1CCN(Cc2ccc3c(c2)OCO3)CC1` reads 102 ± 20%; that for `Cc1ccc2nc(C)c(-c3ccn(Cc4ccccc4)n3)n2c1`, 62.9 ± 23%.
In the case of `C[C@H](C(N)=O)N1CCCC[C@H]1c1ccc(OCc2cccc(F)c2)cc1` it was 63.4 ± 26%; in that of `CCOc1ccccc1NC(C)C(=O)Nc1cc(C(F)(F)F)ccc1N1CCOCC1` (stereo not given), 109 ± 31%.
Consider `c1cc(C2=NCCN2)cc(-c2cc(-c3ccc(C4=NCCN4)cc3)no2)c1`, for which the percent growth turned out to be 88.8 ± 25%.
In turn, `COc1ccc(-c2cnc3cnc(-c4cccc(OC(C)C)c4)cn23)cc1` registered a percent growth of 25.7 ± 45%.
In turn, `CC(C)(C)c1cc(C(=O)N2CCN(c3nccnc3C#N)CC2)n(Cc2ccccc2)n1` gave a percent growth of 91.6 ± 34%.
Take `C[C@H](c1ccc2c(c1)CCCC2)N(C)c1ncc2c(N)nc(N)nc2n1`: the percent growth was found to be 76.6 ± 18%.
